Data taken from PubChem BioAssay (EPA / NIEHS).
Activity calls are given as the source filed them. The calls were made as follows: active = hit-call score of the fitted dose curve at least 0.9, where 1 is the maximum; inactive = score below 0.9.

What follows are compounds tested on urokinase Plasminogen Activator (uPA), PLAU (gene 5328) (assay: BSK_BF4T_uPA: BioMAP Diversity Plus: BF4T Assay for urokinase Plasminogen Activator (uPA) Biomarker Activity (AID 2284275)). Settings: primary human bronchial epithelial cells with fibroblasts.
Procedure: BSK_BF4T is a cell-based, multiplexed-readout assay that uses bronchial epithelial cells and dermal fibroblasts, a human vascular primary cell, with measurements taken at 24 hours after chemical dosing in a microplate: 96-well plate.BSK_BF4TA is an assay component measured in the BSK_BF4T assay. It measures uPA antibody related to regulation of gene expression using ELISA technology.Data from the assay component BSK_BF4TA was analyzed at the endpoint, BSK_BF4TA, in the positive analysis fitting direction relative to DMSO as the negative control and baseline of activity. Using a type of binding reporter, gain or loss-of-signal activity can be used to understand protein changes. To generalize the intended target to other relatable targets, this assay endpoint is annotated to the 'protease' intended target family, where the subfamily is 'serine protease'.
The levels of cell surface (or secreted, indicated by the prefix "s") biomarker endpoints were measured by ELISA. Overt cytotoxicity to cells in confluent adherent cultures (all systems other than the BT system) was assessed by measuring total protein levels using sulforhodamine B (SRB) staining in parallel cultures at the time of biomarker measurements, indicated as SRB endpoints. For proliferation assays for adherent cell types, individual cell types are cultured at sub-confluence and relative cell numbers quantified by SRB staining at time points optimized for each system (48 h: 3C and CASM3C systems; 72 h: BT and HDF3CGF systems; 96 h: SAg system). SRB was performed by staining cells with 0.1% SRB after fixation with 10% TCA and reading wells at 560 nm.Viability and proliferation of PBMC (T cells) was quantified by Alamar Blue reduction for the SAg and BT systems. For PBMC viability (referred to as PBMC Cytotoxicity within the assay endpoint names), cells were plated (75,000/well in a 96-well plate) and then chemical samples added for 1 h before addition of activators, SEB and TSST-1 (20 ng/mL final concentration each). Cells were incubated for 90 h. Then, Alamar Blue (20 uL/well) (Invitrogen, Cat DAL1100) was added for 6 h, and the plates were read with a fluorescence microplate reader at 546/580 nm (excitation/emission). For PBMC proliferation, cells were plated and activated as above but incubated for only 16 h prior to addition of Alamar Blue. Plates were read after 6 h.

| Structure (SMILES) | outcome |
| --- | --- |
| OCCC(F)(F)C(F)(F)C(F)(F)C(F)(F)F | inactive |
| C[Si](C)(C)C(F)(F)C(F)(F)C(F)(F)F | inactive |
| FC(F)C(F)(F)COCC1CO1 (stereo not given) | inactive |
| O=C(Cl)C(F)(F)C(F)(F)C(F)(F)C(=O)Cl | inactive |
| FC(F)(F)C(F)(F)C(F)(F)C(F)(F)C(F)(F)C(F)(F)I | inactive |
| FC(F)=C(F)C(F)(F)C(F)(F)C(F)(F)C(F)(F)C(F)(F)C(F)(F)F | inactive |
| OC(O)(C(F)C(O)(O)C(F)(F)F)C(F)(F)F | inactive |
| NCC(F)(F)C(F)(F)C(F)(F)C(F)(F)F | inactive |
| O=S(=O)(O)CCC(F)(F)C(F)(F)C(F)(F)C(F)(F)C(F)(F)C(F)(F)F | inactive |
| FC(F)(F)COC(OCC(F)(F)F)OCC(F)(F)F | inactive |
